{
  "source": "PubChem BioAssay (Tox21)",
  "note": "Results filed as inconclusive are left out. Entries that show only a call come without a potency. Some structures have more than one record in an assay (separate samples or runs), and their calls can disagree. Active and inactive are the calls of the source. Calls follow the shape of the dose curve; as a rule, active = well fitted activation curve with a large enough effect in the repeat runs; inconclusive = weak or mixed curves; inactive = flat fitted curve, though single readings scatter. Potency is read from the fitted curve at half-maximal effect.",
  "data": [
    {"experiment": "A CellTox Green Cytotoxicity Assay to monitor cytotoxicity in HEK293 cells - 32 hour (AID 1224881); also: nearly all actives have a fitted effect of over 40% in size", "details": "CellTox Green fluorescence; series mostly up to 76.8 µM", "description": "National Center for Advancing Translational Sciences [NCATS]\nNIH Chemical Genomics Center [NCGC]\nU.S. Environmental Protection Agency [EPA]\nNational Institutes of Environmental Health Sciences [NIEHS]\nNational Toxicology Program [NTP]\nCell-based models are critical for drug discovery. Determining the natural cytotoxic effects resulting from test compounds is an essential research activity. A CellTox Green Cytotoxicity Assay to monitor cytotoxicity in real time of continues cell culture during 40 hours of the compound treatment was used to screen Tox21 10K library compounds in Hek293 cells. CellTox Green Cytotoxicity Assay is a nonlytic, homogeneous, biofluorescent method to measure cytotoxicity in cell culture after experimental manipulation. The assay system uses a proprietary asymmetric cyanine dye that is excluded from viable cells but preferentially stains the dead cell's DNA. […] Viable cells produce no appreciable increases in fluorescence. Therefore, the fluorescence signal produced by the binding interaction with dead cell DNA is proportional to cytotoxicity.\nThe mixture of Hek293 cell suspension and reagents were dispensed at 600cells/6 ul/well in 1536-well tissue culture treated black solid bottom plates using a Multidrop dispenser. After the assay plates were incubated at a 37 C/5% CO2 incubator for 5 hours, 23 nL of compounds dissolved in DMSO, positive and negative controls was transferred to the assay plate by a pintool work station. The plates were incubated at 37 C for 40 hours. The fluorescence intensity were measured at 0h, 8h, 16h, 24h, 32h and 40h time points using ViewLux plate reader during compound treatment.", "values": [
      {"smiles": "C[C@H]1CCCC(=O)CCC/C=C/c2cc(O)cc(O)c2C(=O)O1", "Potency": "inactive"},
      {"smiles": "c1cncc([C@@H]2CCCCN2)c1", "Potency": "inactive"},
      {"smiles": "CC(Cc1ccccc1)NCCn1cnc2c1c(=O)n(C)c(=O)n2C", "note": "(stereo not given)", "Potency": "inactive"},
      {"smiles": "CC(=NC#N)N(C)Cc1ccc(Cl)nc1", "Potency": "inactive"},
      {"smiles": "CCCCCCCC(=O)Cl", "Potency": "inactive"},
      {"smiles": "CC(Cc1ccccc1)NCCCCl", "note": "(stereo not given)", "Potency": "inactive"},
      {"smiles": "COP(=O)(OC)O/C(C)=C/C(=O)N(C)C", "Potency": "inactive"},
      {"smiles": "C[C@H](N)C(=O)c1ccccc1", "Potency": "inactive"},
      {"smiles": "ClC1=C(Cl)C2(Cl)C(CBr)CC1(Cl)C2(Cl)Cl", "note": "(stereo not given)", "Potency": "54.9 µM (active) and inactive"},
      {"smiles": "CC1NCCOC1c1ccccc1", "note": "(stereo not given)", "Potency": "inactive"},
      {"smiles": "[P]#[In]", "Potency": "inactive"},
      {"smiles": "CCc1ccc(C2CCNCC2)cc1", "Potency": "inactive"},
      {"smiles": "O=c1[nH]c2ccccc2n1C1CCNCC1", "Potency": "inactive"},
      {"smiles": "N[C@@H](Cc1ccc(Oc2cc(I)c(O)c(I)c2)c(I)c1)C(=O)O", "Potency": "inactive"},
      {"smiles": "CCCCCCCCSC(=O)Oc1cc(Cl)nnc1-c1ccccc1", "Potency": "inactive"},
      {"smiles": "C=C1C[C@@H]2[C@H](CC[C@]3(C)C(=O)CC[C@@H]23)[C@@]2(C)C=CC(=O)C=C12", "Potency": "inactive"},
      {"smiles": "CCNc1nc(NCC)nc(SC)n1", "Potency": "inactive"},
      {"smiles": "N=C(N)[Se]", "Potency": "inactive"},
      {"smiles": "CC(O)CCl", "note": "(stereo not given)", "Potency": "inactive"},
      {"smiles": "CC(C)C(C)(N)C#N", "note": "(stereo not given)", "Potency": "inactive"},
      {"smiles": "ClC(Cl)(Cl)Cl", "Potency": "inactive"},
      {"smiles": "COc1ccccc1OC", "Potency": "inactive"},
      {"smiles": "O=C(Cl)OCc1ccccc1", "Potency": "inactive"},
      {"smiles": "COC(=O)c1ccc(CBr)cc1", "Potency": "inactive"},
      {"smiles": "CCCOc1nn(C(=O)NS(=O)(=O)c2ccccc2C(=O)OC)c(=O)n1C", "Potency": "inactive"},
      {"smiles": "CC(C)NCC(O)c1ccc([N+](=O)[O-])cc1", "note": "(stereo not given)", "Potency": "inactive"},
      {"smiles": "CCNc1nc(Cl)nc(NC(C)(C)C)n1", "Potency": "inactive"},
      {"smiles": "Cc1ccc(S(=O)(=O)N[C@@H](CCCCN)C(=O)CCl)cc1", "Potency": "inactive"},
      {"smiles": "CCCOC(=O)Cc1ccc(OCC(=O)N(CC)CC)c(OC)c1", "Potency": "inactive"},
      {"smiles": "CCSC(=O)Cl", "Potency": "inactive"},
      {"smiles": "CCC1(c2ccccc2)C(=O)N(COC)C(=O)N(COC)C1=O", "Potency": "inactive"},
      {"smiles": "C#CC(C)(C)O", "Potency": "inactive"},
      {"smiles": "CON(C)C(=O)Nc1ccc(Br)c(Cl)c1", "Potency": "inactive"},
      {"smiles": "O=C1CCCCC1Cl", "note": "(stereo not given)", "Potency": "inactive"},
      {"smiles": "O=C(O)C(F)(F)C(F)(F)C(F)(F)C(F)(F)C(F)(F)C(F)(F)F", "Potency": "inactive"},
      {"smiles": "C=C(Cl)CSC(=S)N(CC)CC", "Potency": "inactive"},
      {"smiles": "CCCCCCC(=O)CCCCCC/C=C/C[C@@H](O)[C@H](O)[C@@](N)(CO)C(=O)O", "cytotoxicity increase": "-8.63% [at 15.8 µM] (inactive)"},
      {"smiles": "ClCC1CO1", "note": "(stereo not given)", "Potency": "inactive"},
      {"smiles": "NNC(N)=O", "Potency": "inactive"},
      {"smiles": "CCCCCCC1CCOC1=O", "note": "(stereo not given)", "Potency": "inactive"}
    ]}
  ]
}
